Data taken from PubChem BioAssay AID504339 (National Center for Advancing Translational Sciences (NCATS), 2011).
Screen size: about 390,000 compounds; about 17,000 (4.4%) were called active. Entries that show only a call come without a potency. Inconclusive results (about 8%) are left out. Calls follow the shape of the dose curve; as a rule, active = well fitted inhibition curve with a large enough effect; inconclusive = small, poorly fitted or top-dose-only effect; inactive = no such curve, though single readings can be large or run the other way. The sample as a whole holds a higher share of actives than the screen did.

Target: Lysine-specific demethylase 4A (Homo sapiens) (UniProt O75164)
Assay: qHTS Assay for Inhibitors of JMJD2A-Tudor Domain; also: nearly all actives have a fitted effect of over 50% in size
Details: AlphaScreen JMJD2A-Tudor / H3K4me3 peptide binding; series mostly up to 114 µM
Potency is read from the fitted curve at half-maximal effect.

Sequence of Lysine-specific demethylase 4A (Homo sapiens) (O75164 whole entry, looked up, the tested form may be a part): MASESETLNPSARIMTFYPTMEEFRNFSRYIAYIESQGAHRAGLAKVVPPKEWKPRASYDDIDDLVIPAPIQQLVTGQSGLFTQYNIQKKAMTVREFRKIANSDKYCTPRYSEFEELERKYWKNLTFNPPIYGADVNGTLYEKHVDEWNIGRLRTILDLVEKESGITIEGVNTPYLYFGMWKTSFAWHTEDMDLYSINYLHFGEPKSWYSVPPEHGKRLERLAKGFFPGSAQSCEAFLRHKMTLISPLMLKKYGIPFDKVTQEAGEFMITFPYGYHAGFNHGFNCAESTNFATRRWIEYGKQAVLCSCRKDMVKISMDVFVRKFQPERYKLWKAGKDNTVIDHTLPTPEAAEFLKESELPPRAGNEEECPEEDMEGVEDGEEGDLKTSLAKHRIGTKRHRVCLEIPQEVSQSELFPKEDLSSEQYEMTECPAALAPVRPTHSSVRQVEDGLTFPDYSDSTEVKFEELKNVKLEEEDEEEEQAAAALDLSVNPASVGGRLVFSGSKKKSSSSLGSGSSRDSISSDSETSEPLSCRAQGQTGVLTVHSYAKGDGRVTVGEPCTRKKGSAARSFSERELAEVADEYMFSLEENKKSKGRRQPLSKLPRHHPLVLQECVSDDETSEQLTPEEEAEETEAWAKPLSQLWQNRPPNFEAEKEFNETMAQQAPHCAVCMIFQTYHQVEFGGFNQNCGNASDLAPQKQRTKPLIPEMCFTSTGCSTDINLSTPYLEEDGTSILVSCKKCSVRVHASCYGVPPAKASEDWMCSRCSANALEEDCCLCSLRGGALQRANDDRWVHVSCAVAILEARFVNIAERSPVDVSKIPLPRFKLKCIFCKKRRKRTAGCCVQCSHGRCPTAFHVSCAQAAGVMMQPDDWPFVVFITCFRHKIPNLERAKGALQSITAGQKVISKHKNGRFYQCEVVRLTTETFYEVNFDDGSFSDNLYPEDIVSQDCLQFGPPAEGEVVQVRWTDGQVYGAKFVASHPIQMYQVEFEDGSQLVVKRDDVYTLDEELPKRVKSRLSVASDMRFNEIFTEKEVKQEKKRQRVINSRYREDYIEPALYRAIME

SMILES | Potency
CC(C)n1c(-c2cccs2)nc2ccccc21 | inactive
Cc1cc([N+](=O)[O-])ccc1NS(=O)(=O)c1ccccc1 | inactive
COc1ccc(OC)c(CN2CCN(C(=O)CNC(=O)c3cc(C)cc(C)c3)CC2)c1 | inactive
Cc1ccccc1CSc1nnc(-c2cccnc2)n1N | inactive
CC(Sc1nnnn1C1CCCCC1)C(=O)O (centres undefined) | 11.2 µM (active)
COc1ccc(-c2cc(=O)c3c(O)cc(O[C@@H]4O[C@H](CO[C@@H]5O[C@@H](C)[C@H](O)[C@@H](O)[C@H]5O)[C@@H](O)[C@H](O)[C@H]4O)cc3o2)cc1O | 20 µM (active)
O=C(Cc1ccccc1)NNC(=O)C1CCN(c2ncccn2)CC1 | inactive
CCCCCCn1nnc2sc(-c3ccccc3)cc2c1=O | inactive
CCOC(=O)COc1cc(OCC(=O)OCC)c2c(=O)cc(-c3ccccc3)oc2c1 | inactive
COc1ccccc1N1CCN(/N=C\C(Br)=C\c2ccccc2)CC1 | 39.8 µM (active)
CCN(CC)CCN(C(=O)c1cccc([N+](=O)[O-])c1)c1nc2ccc(OC)cc2s1 | inactive
O=C1CSC(=S)N1/N=C/c1ccc(O)c([N+](=O)[O-])c1 | 20 µM (active)
Cc1nn(-c2ccc(N3CCCCC3)nn2)c(C)c1CCC(=O)NCc1ccc(F)cc1 | inactive
Cc1cccc(OCC(=O)N(Cc2ccc(C(C)C)cc2)Cc2ccco2)c1C | inactive
C=CCOc1ccc(/C=C2/C(=O)ON=C2C)cc1OCC | inactive
O=c1cc(CCl)nc2scc(-c3ccccc3)n12 | inactive
CCN(CC)C(=O)CSc1nc2ccsc2c(=O)n1Cc1ccccc1Cl | inactive
Cc1nc(N2CCOCC2)c2c(C(=O)NCc3cccc(Cl)c3)c(C)oc2n1 | inactive
CCOC(=O)c1cccc(NS(=O)(=O)c2cc(-c3cnc(C)o3)ccc2OC)c1 | inactive
Oc1ccc2ccccc2c1N=Nc1nccs1 | 5.62 µM (active)
COc1ccccc1CCNC(=O)c1cccn1-c1nnc(N2CCCCC2)s1 | inactive
CC(=O)c1ccc(NC(c2ccc(F)cc2)c2nnc(-c3ccccc3)o2)cc1 (centres undefined) | inactive
CCN(c1ncnc2c1cnn2-c1ccc(C)cc1)C1CCCCC1 | inactive
O=C(CN1CCCCCC1)Nc1ccc(Cl)cc1F | inactive
CNC(=O)CN1C(=O)c2cccnc2Sc2ccccc21 | inactive

SMILES | Potency
COc1cc(OC)c(C(=O)Nc2ccc(N(C)C)cc2)cc1OC | 79.4 µM (active)
Cc1ccc(C(C)C)cc1OCC(=O)Nc1ccccc1N1CCCC1 | inactive
COc1ccc(/C=C2/C(=O)N(c3ccccc3)N=C2C)c(OC)c1 | 15.8 µM (active)
COC(=O)c1ccccc1NC(=O)c1ccc2c(=O)n3c(nc2c1)CCCCC3 | inactive
COc1ccccc1CN1CCC(CNC(=O)c2cnn(-c3cccc(Cl)c3)c2C2CCN(C(=O)OC(C)(C)C)CC2)CC1 | inactive
Cc1ccc(C)c2c1cc(C)c1nnc(SCC(=O)Nc3cccc(C(=O)O)c3)n12 | 12.6 µM (active)
CC1CCCN(S(=O)(=O)c2ccc3[nH]c(=O)cc(C(=O)NCCc4ccc(Cl)cc4)c3c2)C1 (centres undefined) | inactive
CCOc1ccccc1CNC(=O)c1ccc(-n2c(C)cc3c2CCC(C)C3)cc1 (centres undefined) | inactive
Cc1cccc(-n2c(SCC(N)=O)nc3c(oc4ccccc43)c2=O)c1 | inactive
COCC(C)N=CC1=C(O)CC(C)(C)CC1=O (centres undefined) | inactive
Cc1cccc(C)c1NC(=O)CSc1nc2c([nH]1)c(=O)n(C)c(=O)n2C | inactive
CN(CC(=O)Nc1ccc(N2CCOCC2)cc1)CC(=O)Nc1ccccc1[N+](=O)[O-] | inactive
CCOc1ccc(-c2cc3nc(C4CCN(C(=O)OC(C)(C)C)CC4)c(C(=O)Nc4ccc(C(=O)OC)cc4)cn3n2)cc1 | inactive
O=C(CCc1n[nH]c(=O)[nH]c1=O)N/N=C/c1ccc(Br)o1 | inactive
COc1ccccc1CNc1ccc(-c2nc(-c3ccccc3C)no2)cc1[N+](=O)[O-] | inactive
CCOc1ccc(OCC)c(NS(=O)(=O)c2ccc3[nH]c(=O)ccc3c2)c1 | inactive
Cn1c(=O)c2c(nc(SCC(=O)Nc3ccc(F)cc3)n2Cc2ccccc2)n(C)c1=O | inactive
CCc1ccccc1NC(=O)N1CCN(C(=O)c2nsc3ccccc23)CC1 | inactive
CC1CCCCN1S(=O)(=O)c1ccc(F)c(C(=O)Nc2ccccc2C(F)(F)F)c1 (centres undefined) | inactive
CCOc1ccc(CCNC(=O)Cn2nc(CC)n3c(cc4sc(CC)cc43)c2=O)cc1OCC | inactive
Cc1ccc(CC2CC(=O)N(c3ccc4c(c3)OCCO4)C2=O)cc1 (centres undefined) | inactive
Cc1cccc(Cc2c(C)nc3nc(SCc4ccccc4Cl)nn3c2C)c1 | inactive
Cc1ccc(CNC(=O)CCc2c(C)nn(-c3ccc(N4CCCC4)nn3)c2C)cc1 | inactive
O=C(Nc1ccc(S(=O)(=O)Nc2ncccn2)cc1)C12CC3CC(CC(C3)C1)C2 | inactive
O=C(CCC(=O)N/N=C/c1ccc(Br)o1)N/N=C/c1ccc(Br)o1 | inactive

SMILES | Potency
CCOc1ccccc1N(C)C(=O)c1cc2c(s1)-c1ccccc1OC2 | inactive
CCN(CC)c1ccc(/C=N/NC(=O)c2cnccn2)c(O)c1 | inactive
COc1cccc(N2CC(NC(=O)/C=C\c3ccccc3)CC2=O)c1 (centres undefined) | inactive
CCn1c2c(c(=O)n3ncc(C(=O)N4CCN(c5ccccc5)CC4)c13)CN(Cc1ccc(OC)cc1)CC2 | inactive
OC[C@@H]1O[C@H](n2cnc3c(SCc4ccccc4)ncnc32)[C@H](O)[C@H]1O | inactive
CC1=C/C(=N\OS(=O)(=O)c2ccccc2)C=CC1=O | 22.4 µM (active)
CCCCN1C(=O)CCC(C(=O)O)C1c1ccc(OC)cc1 (centres undefined) | 89.1 µM (active)
CC(=O)N1CCN(CC(c2ccccc2)c2ccccc2)CC1 | inactive
CC(C)N1CCc2c(sc(NC(=O)Cc3ccccc3)c2C#N)C1 | inactive
Cc1ccc2nc(COc3cccc(NC(=O)c4ccccc4Cl)c3)cc(=O)n2c1 | inactive
CCCCC(CC)CNC(=O)C1CCN(S(=O)(=O)c2cccc3nsnc23)CC1 (centres undefined) | inactive
COc1ccccc1C(=O)OCc1cc(=O)n2nc(-c3cccs3)sc2n1 | inactive
Cc1c(Cl)cccc1NC(=O)Cn1cc(C(=O)c2cccs2)c2ccccc21 | inactive
CCCN1CCN(CCCNC(=O)Cn2nc(CC)n3c(cc4occc43)c2=O)CC1 | inactive
COc1cc2[nH]c(=O)n(Cc3ccc(C(=O)NCc4ccc(C)cc4)cc3)c(=O)c2cc1OC | inactive
O=C(C1=C(O)C(=O)N(c2ncccn2)C1c1cccs1)c1ccco1 (centres undefined) | 20 µM (active)
Oc1c(C(c2ccc(F)cc2)N2CCN(Cc3ccccc3)CC2)sc2nc(-c3ccco3)nn12 (centres undefined) | inactive
COc1ccc(NC(=O)CN2CCCN(Cc3ccccc3)S2(=O)=O)cc1 | inactive
COCCCNC(=O)c1ccc(CNS(=O)(=O)c2ccc(NC(C)=O)cc2)cc1 | 50.1 µM (active)
CCCCc1nn2c(=O)cc(COC(=O)c3ccccc3NC(=O)C(C)(C)C)nc2s1 | inactive
COc1ccc(CNC(=O)c2ccc3c(O)c(S(=O)(=O)c4ccccc4)c(=O)[nH]c3c2)cc1 | inactive
CCC(=O)N1c2ccccc2CC1C(=O)N1CCN(c2ccccc2F)CC1 (centres undefined) | inactive
O=[N+]([O-])c1ccc(N/N=C2/CCCCC2c2ccccn2)c([N+](=O)[O-])c1 (centres undefined) | 31.6 µM (active)
O=C(CCS(=O)(=O)c1cc(Br)cc2c1N(C(=O)C1CC1)CC2)Nc1ccc(C(F)(F)F)cc1 | inactive
Cc1ccc2c(c1)C(c1ccccc1)N(C(=O)c1ccc(S(=O)(=O)N3CCOCC3)cc1)CC(=O)N2 (centres undefined) | 50.1 µM (active)

SMILES | Potency
CCOc1ccc(NC(=O)c2c(NC(=O)Cc3ccccc3)sc3c2CCC(C)C3)cc1 (centres undefined) | inactive
Cc1noc2ncnc(NCc3ccccc3Cl)c12 | inactive
CN(C)c1ccc(C(=S)N2CCN(C(=S)Nc3ccc(Cl)cc3)CC2)cc1 | 28.2 µM (active)
CC1CCN(S(=O)(=O)c2ccc3c(c2)N(CC(=O)NCc2ccccc2Cl)C(=O)CO3)CC1 | inactive
COc1ccccc1CNC(=O)c1ccc(CS(=O)(=O)c2ccccc2)o1 | inactive
NNC(=O)CSc1nnc(-c2ccccc2)n1-c1ccccc1 | inactive
O=C1CSC(=S)N1c1ccc(O)cc1 | inactive
Cc1nc2c(-c3ccccc3)c(C)nn2c(C)c1CCC(=O)NCCc1ccccc1 | inactive
CCCCNC(=O)Cn1c(SCc2cccc(Cl)c2)nc2ccncc21 | inactive
Cc1ccc(-n2c(C)cc(C(=O)CSc3nnc4ccccn34)c2C)cc1 | inactive
COc1ccc(N2CCC(CNC(=S)Nc3c(C)cccc3C)C2)cc1 (centres undefined) | 39.8 µM (active)
COC(=O)c1ccccc1NC(=O)c1ccc(COc2ccccc2Cl)o1 | inactive
CCCCCC(=O)NC(=S)NNC(=O)c1ccc([N+](=O)[O-])cc1 | 28.2 µM (active)
O=C(CSc1nnc(-c2ccccc2F)o1)Nc1cccc(C(F)(F)F)c1 | inactive
CCCCc1nn2c(=O)cc(COC(=O)c3ccc(NC(=O)c4ccccc4C)cc3)nc2s1 | inactive
S=c1[nH]nc(-c2ccc(Cl)cc2)n1CC1CCCO1 (centres undefined) | 8.91 µM (active)
COc1ccc(-c2onc(C)c2C)cc1S(=O)(=O)NCCc1ccccc1 | inactive
O=[S+]([O-])(c1ccc2c(c1)OCCO2)N1CCN([S+](=O)([O-])c2c(Cl)cc(Cl)cc2Br)CC1 | inactive
CC(=O)c1c(C)[nH]c(=S)c(C#N)c1-c1ccc(F)cc1 | 5.62 µM (active)
CCOC(=O)c1ccc(NC(=O)CS(=O)(=O)c2cn(CC)c3ccccc23)cc1 | 79.4 µM (active)
CCC(=O)NNc1cc(=O)c2c(=O)n(C)c(=O)n(C)c2[nH]1 | inactive
O=C(CN1c2ccccc2S(=O)(=O)c2ccccc21)Nc1cccc(C(F)(F)F)c1 | inactive
COc1cc(OC)c(NC(=O)Cc2ccc(-n3c(C)nc4cccnc43)cc2)cc1Cl | inactive
Cc1nn(-c2ccc(N3CCCCC3)nn2)c(C)c1CCC(=O)NCc1ccccc1F | inactive
